Measured values as given in PubChem BioAssay AID1117353 (Cheminformatics & Chemogenomics Research Group (CCRG), …, 2015).
Unmarked numbers belong to inactive results. Calls of active or inactive are those of the source. Cut-off read from the data, not from the text of the source: active = inhibition above about 50%; inactive = the rest.

molecular target: Vascular endothelial growth factor receptor 2 (Homo sapiens) (UniProt P35968); experiment: VEGFR2 inhibitors, primary assay, biochemical, Homo sapiens, LANCE Ultra TR-FRET, NPC library (AID 1117353); conditions: LANCE Ultra TR-FRET kinase assay; at 20 µM (top of the series)
Sequence (P35968 whole entry, looked up): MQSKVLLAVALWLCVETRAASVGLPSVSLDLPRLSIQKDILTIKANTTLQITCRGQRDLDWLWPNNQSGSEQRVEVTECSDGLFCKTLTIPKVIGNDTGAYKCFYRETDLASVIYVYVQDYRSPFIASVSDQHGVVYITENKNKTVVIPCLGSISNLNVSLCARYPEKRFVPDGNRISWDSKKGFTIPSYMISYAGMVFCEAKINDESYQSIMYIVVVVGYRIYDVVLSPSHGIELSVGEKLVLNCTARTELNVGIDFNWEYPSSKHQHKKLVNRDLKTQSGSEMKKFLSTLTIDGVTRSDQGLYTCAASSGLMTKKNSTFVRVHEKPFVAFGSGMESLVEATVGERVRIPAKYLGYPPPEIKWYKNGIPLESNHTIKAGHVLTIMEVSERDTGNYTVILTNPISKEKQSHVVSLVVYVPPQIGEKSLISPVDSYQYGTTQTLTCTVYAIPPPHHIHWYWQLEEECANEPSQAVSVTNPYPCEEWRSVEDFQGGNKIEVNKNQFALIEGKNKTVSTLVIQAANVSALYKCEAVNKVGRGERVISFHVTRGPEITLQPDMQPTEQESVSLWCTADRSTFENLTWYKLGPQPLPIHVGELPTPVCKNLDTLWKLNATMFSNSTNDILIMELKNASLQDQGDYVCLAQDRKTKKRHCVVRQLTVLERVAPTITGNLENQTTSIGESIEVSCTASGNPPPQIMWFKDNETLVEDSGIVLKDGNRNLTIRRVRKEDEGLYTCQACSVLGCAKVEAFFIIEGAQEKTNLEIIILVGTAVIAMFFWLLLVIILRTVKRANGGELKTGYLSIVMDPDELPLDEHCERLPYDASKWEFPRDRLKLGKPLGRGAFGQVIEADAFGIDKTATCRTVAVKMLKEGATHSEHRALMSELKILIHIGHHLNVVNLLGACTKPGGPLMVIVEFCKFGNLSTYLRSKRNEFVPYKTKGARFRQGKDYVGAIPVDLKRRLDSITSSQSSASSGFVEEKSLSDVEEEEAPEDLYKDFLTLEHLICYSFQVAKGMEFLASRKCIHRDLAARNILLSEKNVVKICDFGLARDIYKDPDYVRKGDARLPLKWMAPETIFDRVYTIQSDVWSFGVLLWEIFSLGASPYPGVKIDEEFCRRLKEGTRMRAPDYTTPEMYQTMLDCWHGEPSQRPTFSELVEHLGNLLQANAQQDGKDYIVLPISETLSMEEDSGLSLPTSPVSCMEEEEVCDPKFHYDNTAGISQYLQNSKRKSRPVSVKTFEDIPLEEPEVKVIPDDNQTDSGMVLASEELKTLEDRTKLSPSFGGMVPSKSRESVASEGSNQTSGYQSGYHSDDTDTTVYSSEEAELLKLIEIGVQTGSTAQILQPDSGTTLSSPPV

Row | Structure (SMILES) | inhibition
1 | CCC(C)n1ncn(-c2ccc(N3CCN(c4ccc(OC[C@H]5CO[C@](Cn6cncn6)(c6ccc(Cl)cc6Cl)O5)cc4)CC3)cc2)c1=O (stereo partly specified) | 22.4%
2 | O=C(NOCC1CC1)c1ccc(F)c(F)c1Nc1ccc(I)cc1Cl | 12.4%
3 | Nc1nc(=S)c2[nH]cnc2[nH]1 | -5.99%
4 | CCCN(CCC)C(=O)C(CCC(=O)OCCCN1CCN(CCOC(=O)Cc2c(C)n(C(=O)c3ccc(Cl)cc3)c3ccc(OC)cc23)CC1)NC(=O)c1ccccc1 (stereo unspecified) | -17.9%
5 | NC(=NCCCCCCN=C(N)/N=C(\N)Nc1ccc(Cl)cc1)/N=C(\N)Nc1ccc(Cl)cc1 | -1.66%
6 | CCN(CC)CCOc1ccc(/C(=C(\Cl)c2ccccc2)c2ccccc2)cc1 | -7.53%
7 | Cc1cc(C2CCCCC2)n(O)c(=O)c1 | 4.72%
8 | Cc1cc2c(C(C)C)c(O)c(O)c(C=O)c2c(O)c1-c1c(C)cc2c(C(C)C)c(O)c(O)c(C=O)c2c1O | -2.11%
9 | CCCCCCCCCCCCCC[N+](C)(C)C | 11.2%
10 | COc1ccc(-c2nc3ccc(C4=NNC(=O)CC4C)cc3[nH]2)cc1 (stereo unspecified) | -36.5%
11 | CCN(CC)CCNc1ccc(CO)c2sc3ccccc3c(=O)c12 | 7.72%
12 | CCCCc1oc2ccccc2c1C(=O)c1cc(I)c(OCCN(CC)CC)c(I)c1 | 22.9%
13 | COC(=O)Nc1nc2ccc(C(=O)C3CC3)cc2[nH]1 | 69.1% (active)
14 | CC[C@@]1(O)C(=O)OCc2c1cc1n(c2=O)Cc2c-1nc1ccccc1c2/C=N/OC(C)(C)C | 18.1%
15 | O=C(Nc1ccc([N+](=O)[O-])cc1Cl)c1cc(Cl)ccc1O | 5.08%
16 | CC(C)C[C@H](NC(=O)[C@H](Cc1ccccc1)NC(=O)c1cnccn1)B(O)O | 19%
17 | COc1cc(-c2ccc(=O)[nH]n2)ccc1OC(F)F | -22.3%
18 | Cn1cnc([N+](=O)[O-])c1Sc1ncnc2nc[nH]c12 | -18.2%
19 | COc1ccc(-c2ccc3cc(C(=O)O)ccc3c2)cc1C12CC3CC(CC(C3)C1)C2 | 96.3% (active)
20 | CC[C@@H]([C@H](C)O)n1ncn(-c2ccc(N3CCN(c4ccc(OC[C@@H]5CO[C@@](Cn6cncn6)(c6ccc(F)cc6F)C5)cc4)CC3)cc2)c1=O | 22.9%
21 | CC(=O)Oc1ccc(C2(c3ccc(OC(C)=O)cc3)Oc3ccccc3NC2=O)cc1 | -14.8%
22 | Cc1nc(N)nc(N)c1-c1ccc(Cl)c(Cl)c1 | -0.1%
23 | Cc1nc2ccc(CN(C)c3ccc(C(=O)N[C@@H](CCC(=O)O)C(=O)O)s3)cc2c(=O)[nH]1 | 7.13%
24 | COC(=O)Nc1nc2ccc(Sc3ccccc3)cc2[nH]1 | 6%
25 | Oc1c(I)cc(I)c2cccnc12 | 0.24%
26 | CCCCCCNC(=O)n1cc(F)c(=O)[nH]c1=O | -15.1%
